The results in this text go back to PubChem BioAssay AID1053144 (Broad Institute, 2014).

The campaign covered roughly 3,400 compounds. About 160 (4.7%) were called active.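 The calls were made as follows: active = fitted curve reaches 30% activation at a concentration no higher than the top valid tested dose, luminescence rising; inconclusive = no clear call, values can overlap the other calls; inactive = signal moving opposite to the expected increase, plus the rest.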 Only a sample is shown. Measured potencies and affinities stand elsewhere.

A short description of the test: TCF/LEF reporter activation in neural progenitors – cell-based, iPS-derived NPC, luciferase, Wnt3a, cherry-pick, dose response (AID 1053144).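 Also: Wnt3a stimulus is conditioned medium from Wnt3a-transfected mouse L cells at 5% in well.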 The settings on record: Wnt3a EC25, 24 h; series mostly up to 26 µM.
For `COc1ccc(-c2nc3c4ccccc4[nH]c(=O)n3n2)cc1`, the activation result was “inactive”.

Consider `O=C(NCC(=O)N1CCCCC1)c1sc2ccccc2c1Cl`, for which the activation result was “inactive”. For `O=C(Nc1nccs1)c1sc2cc(Cl)ccc2c1Cl`, the activation entry is “inactive”. For `C/C(=C\c1ccccc1)C(=O)NCc1ccco1` the value was “inactive”; for `O=C(NN1C(=O)C2C3c4ccccc4C(c4ccccc43)[C@@H]2C1=O)c1ccccc1` (some centres undefined), “inactive”.

Regarding `CN(CC(=O)Nc1ccc(F)cc1)C(=O)COC(=O)c1cccc(N(C)C)c1`, the activation result is “inactive”.

In the case of `CCOC(=O)c1cccc(COC(=O)c2cccc(-c3nnc(-c4ccccc4)o3)c2)c1`, the activation result was “inactive”. Under `COc1ccc(/C=C2\CCC(C3CCCC3)C2=O)cc1OC` (centres undefined) stands “inactive”; under `Cc1cc(C)n(-c2nc3ccccc3s2)n1`, “inactive”. For `CN(C)c1ccc(-c2ccc3c(=O)c4ccccc4n(C)c3c2)cn1`, the activation result is “inactive”.

`O=C(COn1nnc2ccccc21)NCC1CCCCC1`: the activation entry is “inactive”. For `O=C(NNS(=O)(=O)c1ccccc1)C1CCN(S(=O)(=O)c2ccccc2)CC1` the value was “inactive”. For `O=C(c1ccc(F)cc1)c1cc2ccccc2o1`, the activation entry was “inactive”.

With `O=C(Nc1ccccc1)c1cc2ccccc2o1`, the activation entry is “inactive”. Under `COc1ccc(/C=C2/CCc3ccccc3C2=O)cc1OC` stands “inactive”; under `O=C(/C(=C/c1ccc(Cl)cc1)c1nc2ccccc2[nH]1)c1ccccc1`, “inactive”; under `Cc1ccc(/C=C/C(=O)c2nc3ccccc3[nH]2)cc1`, “inactive”. For `Nc1c(C(=O)Nc2ccc(Cl)cc2)oc2ccccc12` the value was “inactive”; for `O=C(/C=C/c1ccco1)Nc1ccccc1C(=O)O`, “inactive”; for `CCc1nnc(NC(=O)/C=C/c2ccco2)s1`, “inactive”. `CCOc1ccc(CCNC(=O)COc2cc(=O)n(C)c3ccccc23)cc1OCC`: the activation entry is “inactive”. Regarding `CCOc1ccc(CCNC(=O)COC(=O)c2cccc(N(C)C)c2)cc1OCC`, the activation entry is “inactive”. Turning to `CC(C)(C)c1ccc(/C=C/C(=O)Nc2cccnc2)cc1`, the activation result is “inactive”. Take `Cc1cc(C(=O)COC(=O)c2ccc(O)cc2)c(C)n1CC(F)(F)F`: the activation result was “inactive”.

In the case of `C(=C\c1cc(/C=C/c2ccccc2)ncn1)/c1ccccc1`, the activation result was “inactive”. For `COc1ccc(C(=O)/C=C/c2ccccc2C(F)(F)F)cc1` the value was “inactive”; for `COC(=O)c1ccc(NC(=O)Cc2ccccc2)cc1`, “inactive”; for `CCCCOC(=O)Nc1ccc(N2CCCCC2)cc1`, “inactive”.

Consider `COc1ccc(/C=C(/NC(=O)c2ccccc2Cl)C(=O)O)cc1`, for which the activation result is “inactive”. For `O=C(O)Cc1sc(Nc2ccccc2)nc1-c1cccs1`, the activation entry is “inactive”.

In the case of `Cc1nc(Nc2ccccc2)sc1C(=O)c1ccccc1`, the activation entry was “inactive”. As to `O=C(Nc1ccc(Cl)cc1)Nc1ccccc1C(=O)NCc1ccco1`, the activation result is “inactive”. For the compound `Cc1ccsc1C(=O)OCc1cc(=O)n2ccsc2n1`, the activation entry is “inactive”. Under `COC(=O)CNc1c(-c2ccccn2)nc2ccc(Br)cn12` stands “inactive”; under `COC(=O)c1ccc(NC(=O)c2cccc(OC)c2)cc1`, “inactive”.

Take `COc1ccc(NC(=O)c2cccc(OS(=O)(=O)N(C)C)c2)cc1`: the activation result was “inactive”.

As to `O=C(/C=C\c1ccco1)Oc1cccc2cccnc12`, the activation entry is “inactive”.

As for `C(=N\Nc1nccc(-c2cccnc2)n1)/c1ccccc1`, the activation result is “inactive”. Under `CC(C)(C)c1cc(C(=O)NNC(=O)c2ccc(C(F)(F)F)cc2)no1` stands “inactive”. Under `COc1ccc(/C=C/C(=O)c2ccccn2)cc1` stands “inactive”; under `CN(C)c1ccc(/C=C/c2ccncc2)cc1`, “inactive”; under `COc1c(OC(C)=O)ccc(/C=C/c2ccc3cccc(OC)c3n2)c1[N+](=O)[O-]`, “inactive”. For the compound `CC(=O)Nc1ccc(-c2ccnc3c2CC(C)(C(=O)NC(C)C)O3)cc1` (centres undefined), the activation entry is “inactive”. As for `Cc1ccc(NC(=O)CSc2nccn2Cc2ccco2)c(C)c1`, the activation result is “inactive”. `Cn1c(CCNC(=O)c2ccco2)nc2cc(NC(=O)c3ccccc3)ccc21`: the activation result is “inactive”. Regarding `CCC(=O)NCCc1nc2cc(NC(=O)c3ccc(Cl)cc3)ccc2n1C`, the activation entry is “inactive”. For `Clc1ccccc1Nc1nc(-c2cccnc2)cs1` the value was “inactive”; for `Nc1ccccc1-n1cccc1`, “inactive”; for `Cc1ccc(S(=O)(=O)N2CCCC(C(=O)Nc3ccc(NC(=O)c4ccccn4)cc3)C2)cc1` (centres undefined), “inactive”.

On to `Oc1ccc(-c2csc(Nc3ncccn3)n2)c(O)c1`, for which the activation entry is “inactive”.

On to `COc1ccc(-c2nc3n(c2C)Cc2ccccc2-3)cc1`, for which the activation entry is “inactive”. Consider `Clc1ccc(-c2nc3n(n2)Cc2ccccc2-3)cc1`, for which the activation result was “inactive”.

`Cn1c(-c2ccc(F)c(F)c2)cc2onc(-c3ccccc3)c2c1=O`: the activation entry is “inactive”. With `NC(=O)C1CCN(C(=O)c2cc3c(s2)CCCCC3)CC1`, the activation entry is “inactive”.

Take `O=C(Nc1nc(-c2ccc3c(c2)OCCO3)cs1)C1CCCC1`: the activation entry is “inactive”. Turning to `O=C(Nc1nc(-c2nc3ccccc3s2)cs1)C1CC1`, the activation entry is “inactive”. In the case of `CC(C)(C)c1ccc(NC(=O)c2ccccc2)c([N+](=O)[O-])c1`, the activation result was “inactive”. With `O=C(Nc1ccc2c(c1)OCO2)Nc1ccccn1`, the activation entry was “inactive”. For `Cc1ccc(CNC(=O)c2ccc(Cn3cc(-c4ccc(C)cc4)nc3-c3ccncc3)cc2)cc1` the value was “inactive”. Under `Nc1nc(-c2cc(-c3ccccc3)no2)cs1` stands “inactive”; under `Clc1ccc(-c2cc(-c3ccccc3)on2)cc1`, “inactive”. Regarding `Cc1ccc(OCC(=O)Nc2ccccc2F)cc1`, the activation result was “inactive”. With `COc1cccc(OCC(=O)Nc2ccccc2C(N)=O)c1`, the activation entry was “inactive”.

Regarding `Cc1cc(C)c(C#N)c(N2CCSCC2)n1`, the activation result was “inactive”.

For the compound `NC(=O)c1ccccc1NC(=O)c1ccc2c(c1)OCO2`, the activation result was “inactive”. For `Cc1nc(NC(=O)c2ccc3c(c2)OCCO3)ccc1Br` the value was “inactive”; for `O=C(Nc1cccnc1)c1ccc(Oc2ccccc2)cc1`, “inactive”. Consider `O=C(Nc1ccc(Cl)cc1Cl)c1ccc2c(c1)OCCO2`, for which the activation result is “inactive”. Under `O=C(Nc1ccccc1F)c1ccc2c(c1)OCO2` stands “inactive”; under `O=C(Nc1ncccc1O)c1ccc2ccccc2c1`, “inactive”. Take `COCCn1c(C)cc(C(=O)CSc2nc3ccccc3c(=O)n2Cc2ccco2)c1C`: the activation result is “inactive”. Take `Nc1cc([N+](=O)[O-])ccc1OCc1ccccc1`: the activation entry is “inactive”. For `O=C(Nc1cc2c(cc1Br)OCCCO2)c1ccccc1` the value was “inactive”. For `C/C(=C\c1ccccc1)C(=O)NCCc1ccccc1` the value was “inactive”. Under `CN(CCO)C(=O)c1ccc(-c2nn(C)c(=O)c3ccccc23)cc1` stands “inactive”; under `O=C(Nc1cccc(F)c1)Nc1ccc2c(c1)CCC2`, “inactive”. In the case of `O=C(Nc1ccc2c(c1)CCC2)c1cccs1`, the activation entry is “inactive”. In the case of `O=C(CCNC(=O)c1ccc(Cl)cc1)NC1CCCCCC1`, the activation result was “inactive”. Consider `CCOc1cc(/C=N/NC(=O)CSc2nnc(C)s2)ccc1OCc1ccccc1Cl`, for which the activation result is “inactive”.

Turning to `O=c1oc(CCO)cc2ccc(-c3ccc4[nH]ccc4c3)cc12`, the activation result was “inactive”. Take `O=c1c2ccccc2oc2cc(-c3ccc4cc[nH]c4c3)ccc12`: the activation entry is “inactive”. For `CC1CCc2c(sc(/N=C/c3ccco3)c2C(N)=O)C1` (centres undefined) the value was “inactive”; for `Fc1ccc2cc(-c3ccccc3F)ncc2c1`, “inactive”; for `Cc1cc(NC(=O)c2ccc(OCC3CCCO3)cc2)ccc1Br` (centres undefined), “inactive”.

As to `O=c1c2ccccc2nc2c3ccccc3c(NCc3ccccn3)nn12`, the activation result was “inactive”.

`O=C(CSc1nc2ccccc2c(=O)n1NC(=O)c1ccccc1)c1ccc(Cl)cc1`: the activation result was “inactive”. Regarding `Cn1cccc1C(=O)OCC(=O)Nc1ccc2c(c1)OCCO2`, the activation entry was “inactive”. Under `Cc1ccccc1Cn1nnc(C(=O)Nc2ccc3c(c2)OCCO3)c1N` stands “inactive”; under `Fc1ccccc1-c1nc2ccccc2[nH]1`, “inactive”. Turning to `CCOC(=O)c1sc(=NC(=O)c2ccccc2)n(C)c1C`, the activation result was “inactive”. For `CCOC(=O)c1sc(=NC(=O)c2ccc(C)cc2)n(C)c1C` the value was “inactive”. Under `NC(=O)c1cc(Cl)ccc1OCC(=O)Nc1ccc2c(c1)OCO2` stands “inactive”. For `O=C(O)c1ccc(N/N=C/c2cccc3cccnc23)cc1` the value was “inactive”; for `Oc1ccccc1/C=N/Nc1cccc2cccnc12`, “inactive”; for `Cc1ccc(C(=O)Nc2cccc(C(=O)N3CCOCC3)c2)cc1`, “inactive”. In the case of `Cn1cccc1C(=O)OCC(=O)N1CCc2ccccc21`, the activation result was “inactive”. On to `COC(=O)N=Nc1c(O)[nH]c2ccc(Br)cc12`, for which the activation result was “inactive”.

On to `O=C(N=Nc1c(O)[nH]c2ccc(Br)cc12)c1ccco1`, for which the activation result is “inactive”. With `O=C1CCN(Cc2ccccc2)C=C1c1ccc2ccccc2c1`, the activation entry is “inactive”. For `CC(C)=CC(=O)Nc1ccc(Cl)cc1` the value was “inactive”; for `O=C(NCCc1cccc(Cl)c1)c1ccc2c(c1)OCO2`, “inactive”. Consider `O=C(/C=C/c1ccco1)Nc1cccnc1`, for which the activation entry was “inactive”.

On to `O=C(/C=C/c1ccco1)Nc1cccnc1Cl`, for which the activation result was “inactive”. Under `COc1cccc(NC(=O)/C=C/c2ccco2)c1` stands “inactive”; under `Cc1ccc(-n2nc3ccc(NC(=O)/C=C/c4ccco4)cc3n2)cc1`, “inactive”. For `COc1cccc(-c2cc(C(=O)N3CCCCCC3)no2)c1` the value was “inactive”. For `COc1ccc(-c2cc3nc4n(c(=O)c3s2)CCCCC4)cc1` the value was “inactive”; for `O=C(COc1ccc(F)cc1Cl)NC1CCCCCC1`, “inactive”. With `COc1ccc2c(c1)-c1nc(NC(=O)c3ccco3)sc1CC2`, the activation result is “inactive”. Take `N/C(=N\OC(=O)c1ccco1)c1ccccc1`: the activation result is “inactive”. Under `COc1ccc(C(=O)O/N=C(\N)c2ccc(Br)cc2)cc1` stands “inactive”. Consider `Cc1cccc(C(=O)O/N=C(\N)c2ccc(Cl)cc2)c1`, for which the activation entry was “inactive”. With `COc1ccccc1C(=O)O/N=C(\N)c1ccccn1`, the activation entry was “inactive”.

For the compound `COc1ccccc1C(=O)O/N=C(\N)c1ccccc1Cl`, the activation entry is “inactive”. On to `N/C(=N\OC(=O)c1ccco1)c1cccnc1`, for which the activation entry was “inactive”. Take `COc1ccc(-c2cc(-c3ccc(C)cc3)n[nH]2)c(O)c1`: the activation entry is “inactive”. For `NS(=O)(=O)c1ccc2nc(NC(=O)Nc3ccccc3F)sc2c1` the value was “inactive”; for `Cc1ccc2[nH]c(-c3cccc(N)c3)cc2c1`, “inactive”; for `O=C(/C=C/c1ccc(F)cc1)NCCC1=CCCCC1`, “inactive”. Take `CC(C)(C)c1ccc(NC(=O)c2ccc(=O)[nH]n2)cc1`: the activation entry was “inactive”. Under `COc1ccc2cc(-c3ccsc3)ncc2c1` stands “inactive”. Under `CC1(C)CC(=O)C2=C(C1)Nc1ccccc1NC2c1ccc2c(c1)OCO2` (centres undefined) stands “inactive”; under `O=C1CC(c2ccco2)CC2=C1C=Nc1ccccc1N2` (centres undefined), “inactive”; under `O=C(NCCc1cccs1)c1ccc(Cl)c(Cl)c1`, “inactive”.
